# Results from the supplement of paper PMC9694430.
# What was measured:
# Test in all cases: thermal shift delta Tm vs DMSO control; higher = stronger stabilization (binding)
# Conditions in all cases: 12.5 µM; protein concentration 2 µM
# LOC_OS01G01410-cb001 = tested on: LOC_OS01G01410-cb001
# Summary of the method: (§1)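 Purified, E. coli-expressed rice kinase domain constructs were tested by differential scanning fluorimetry in 96-well plates: 19.5 μl of 2 μM kinase in 100 mM potassium phosphate pH 7.5, 150 mM NaCl, 10% glycerol, 5 × SYPRO Orange, plus compound in DMSO. Fluorescence was read from 25°C to 95°C at 0.05°C/s. Melting temperatures came from Boltzmann fits, and the shift is the triplicate mean relative to protein with DMSO alone.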
# LOC_OS01G02750-cb003 = tested on: LOC_OS01G02750-cb003
# Summary of the method: as §1
# LOC_OS01G10900-cb004 = tested on: LOC_OS01G10900-cb004
# Summary of the method: as §1
# LOC_OS01G13800-cb001 = tested on: LOC_OS01G13800-cb001
# Summary of the method: as §1
# LOC_OS01G14860-cb001 = tested on: LOC_OS01G14860-cb001
# Summary of the method: as §1
# LOC_OS01G21960-cb002 = tested on: LOC_OS01G21960-cb002
# Summary of the method: as §1
# LOC_OS01G39600-cb002 = tested on: LOC_OS01G39600-cb002
# Summary of the method: as §1
# LOC_OS01G48390-cb002 = tested on: LOC_OS01G48390-cb002
# Summary of the method: as §1
# LOC_OS01G51400-cb002 = tested on: LOC_OS01G51400-cb002
# Summary of the method: as §1
# LOC_OS01G52050-cb004 = tested on: T1, LOC_OS01G52050-cb004
# T1 sequence (whole entry): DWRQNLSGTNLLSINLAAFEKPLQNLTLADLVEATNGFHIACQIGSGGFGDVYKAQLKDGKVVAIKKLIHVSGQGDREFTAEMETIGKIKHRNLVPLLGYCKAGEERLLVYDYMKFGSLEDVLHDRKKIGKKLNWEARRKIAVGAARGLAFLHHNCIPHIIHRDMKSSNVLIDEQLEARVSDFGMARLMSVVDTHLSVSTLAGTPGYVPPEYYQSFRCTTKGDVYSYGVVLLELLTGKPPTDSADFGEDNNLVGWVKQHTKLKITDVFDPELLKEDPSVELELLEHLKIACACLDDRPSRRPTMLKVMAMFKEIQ
# Summary of the method: as §1
# LOC_OS01G57100-cb003 = tested on: LOC_OS01G57100-cb003
# Summary of the method: as §1
# LOC_OS01G60330-cb001 = tested on: LOC_OS01G60330-cb001
# Summary of the method: as §1
# LOC_OS01G60700-cb002 = tested on: LOC_OS01G60700-cb002
# Summary of the method: as §1
# LOC_OS01G63280-cb003 = tested on: LOC_OS01G63280-cb003
# Summary of the method: as §1
# LOC_OS01G67340-cb003 = tested on: LOC_OS01G67340-cb003
# Summary of the method: as §1
# LOC_OS01G70970-cb002 = tested on: LOC_OS01G70970-cb002
# Summary of the method: as §1
# LOC_OS02G07810-cb001 = tested on: LOC_OS02G07810-cb001
# Summary of the method: as §1
# LOC_OS02G08530-cb003 = tested on: LOC_OS02G08530-cb003
# Summary of the method: as §1
# LOC_OS02G14120-cb001 = tested on: LOC_OS02G14120-cb001
# Summary of the method: as §1
# LOC_OS02G17970-cb001 = tested on: LOC_OS02G17970-cb001
# Summary of the method: as §1
smiles,measurement,setting,value
c1cc(-c2cnn3cc(-c4ccc(OCCN5CCCCC5)cc4)cnc23)ccn1 [Dorsomorphin 2HCl],thermal shift delta Tm,LOC_OS01G01410-cb001,4.71 °C
same,thermal shift delta Tm,LOC_OS01G02750-cb003,10.2 °C
same,thermal shift delta Tm,LOC_OS01G10900-cb004,8.66 °C
same,thermal shift delta Tm,LOC_OS01G13800-cb001,0.11 °C
same,thermal shift delta Tm,LOC_OS01G14860-cb001,2.59 °C
same,thermal shift delta Tm,LOC_OS01G21960-cb002,3 °C
same,thermal shift delta Tm,LOC_OS01G39600-cb002,7.6 °C
same,thermal shift delta Tm,LOC_OS01G48390-cb002,5.88 °C
same,thermal shift delta Tm,LOC_OS01G51400-cb002,0.21 °C
same,thermal shift delta Tm,LOC_OS01G52050-cb004,6.74 °C
same,thermal shift delta Tm,LOC_OS01G57100-cb003,-0.53 °C
same,thermal shift delta Tm,LOC_OS01G60330-cb001,4.55 °C
same,thermal shift delta Tm,LOC_OS01G60700-cb002,0.2 °C
same,thermal shift delta Tm,LOC_OS01G63280-cb003,1.5 °C
same,thermal shift delta Tm,LOC_OS01G67340-cb003,6.09 °C
same,thermal shift delta Tm,LOC_OS01G70970-cb002,8.77 °C
same,thermal shift delta Tm,LOC_OS02G07810-cb001,0.33 °C
same,thermal shift delta Tm,LOC_OS02G08530-cb003,2.18 °C
same,thermal shift delta Tm,LOC_OS02G14120-cb001,8.01 °C
same,thermal shift delta Tm,LOC_OS02G17970-cb001,-0.02 °C
CN1CCN(c2cccc(Nc3nc4c(-c5ccc(S(C)(=O)=O)cc5)cccn4n3)c2)CC1,thermal shift delta Tm,LOC_OS01G01410-cb001,2.06 °C
same,thermal shift delta Tm,LOC_OS01G02750-cb003,0.63 °C
same,thermal shift delta Tm,LOC_OS01G10900-cb004,1.02 °C
same,thermal shift delta Tm,LOC_OS01G13800-cb001,-0.37 °C
same,thermal shift delta Tm,LOC_OS01G14860-cb001,0.51 °C
same,thermal shift delta Tm,LOC_OS01G21960-cb002,1.39 °C
same,thermal shift delta Tm,LOC_OS01G39600-cb002,2.12 °C
same,thermal shift delta Tm,LOC_OS01G48390-cb002,1.12 °C
same,thermal shift delta Tm,LOC_OS01G51400-cb002,0.39 °C
same,thermal shift delta Tm,LOC_OS01G52050-cb004,2.68 °C
same,thermal shift delta Tm,LOC_OS01G57100-cb003,0.76 °C
same,thermal shift delta Tm,LOC_OS01G60330-cb001,13.8 °C
same,thermal shift delta Tm,LOC_OS01G60700-cb002,0.45 °C
same,thermal shift delta Tm,LOC_OS01G63280-cb003,0.49 °C
same,thermal shift delta Tm,LOC_OS01G67340-cb003,1.35 °C
same,thermal shift delta Tm,LOC_OS01G70970-cb002,0.37 °C
same,thermal shift delta Tm,LOC_OS02G07810-cb001,0.59 °C
same,thermal shift delta Tm,LOC_OS02G08530-cb003,1.34 °C
same,thermal shift delta Tm,LOC_OS02G14120-cb001,6.3 °C
same,thermal shift delta Tm,LOC_OS02G17970-cb001,0.48 °C
CNC(=O)c1ccccc1Nc1cc(Nc2ccc(N3CCOCC3)cc2OC)ncc1C(F)(F)F,thermal shift delta Tm,LOC_OS01G01410-cb001,0.48 °C
same,thermal shift delta Tm,LOC_OS01G02750-cb003,1.23 °C
same,thermal shift delta Tm,LOC_OS01G10900-cb004,0.53 °C
same,thermal shift delta Tm,LOC_OS01G13800-cb001,1.17 °C
same,thermal shift delta Tm,LOC_OS01G14860-cb001,1.05 °C
same,thermal shift delta Tm,LOC_OS01G21960-cb002,1.09 °C
same,thermal shift delta Tm,LOC_OS01G39600-cb002,0.34 °C
same,thermal shift delta Tm,LOC_OS01G48390-cb002,0.58 °C
same,thermal shift delta Tm,LOC_OS01G51400-cb002,0.74 °C
same,thermal shift delta Tm,LOC_OS01G52050-cb004,5.73 °C
same,thermal shift delta Tm,LOC_OS01G57100-cb003,2.14 °C
same,thermal shift delta Tm,LOC_OS01G60330-cb001,0.41 °C
same,thermal shift delta Tm,LOC_OS01G60700-cb002,1.89 °C
same,thermal shift delta Tm,LOC_OS01G63280-cb003,0.52 °C
same,thermal shift delta Tm,LOC_OS01G67340-cb003,3.13 °C
same,thermal shift delta Tm,LOC_OS01G70970-cb002,10.3 °C
same,thermal shift delta Tm,LOC_OS02G07810-cb001,0.91 °C
same,thermal shift delta Tm,LOC_OS02G08530-cb003,3.96 °C
same,thermal shift delta Tm,LOC_OS02G14120-cb001,9.46 °C
same,thermal shift delta Tm,LOC_OS02G17970-cb001,2.18 °C
"C[C@H](Nc1ncnc2nc[nH]c12)c1cc2cccc(Cl)c2c(=O)n1-c1ccccc1 [Duvelisib (IPI-145, INK1197)]",thermal shift delta Tm,LOC_OS01G01410-cb001,-0.46 °C
same,thermal shift delta Tm,LOC_OS01G02750-cb003,0.34 °C
same,thermal shift delta Tm,LOC_OS01G10900-cb004,0.09 °C
same,thermal shift delta Tm,LOC_OS01G13800-cb001,-0.35 °C
same,thermal shift delta Tm,LOC_OS01G14860-cb001,0.37 °C
same,thermal shift delta Tm,LOC_OS01G21960-cb002,0.25 °C
same,thermal shift delta Tm,LOC_OS01G39600-cb002,-0.51 °C
same,thermal shift delta Tm,LOC_OS01G48390-cb002,1.02 °C
same,thermal shift delta Tm,LOC_OS01G51400-cb002,0.38 °C
same,thermal shift delta Tm,LOC_OS01G52050-cb004,0.47 °C
same,thermal shift delta Tm,LOC_OS01G57100-cb003,-0.45 °C
same,thermal shift delta Tm,LOC_OS01G60330-cb001,0.3 °C
same,thermal shift delta Tm,LOC_OS01G60700-cb002,1.43 °C
same,thermal shift delta Tm,LOC_OS01G63280-cb003,0.2 °C
same,thermal shift delta Tm,LOC_OS01G67340-cb003,0.06 °C
same,thermal shift delta Tm,LOC_OS01G70970-cb002,0.33 °C
same,thermal shift delta Tm,LOC_OS02G07810-cb001,0.73 °C
same,thermal shift delta Tm,LOC_OS02G08530-cb003,0.77 °C
same,thermal shift delta Tm,LOC_OS02G14120-cb001,0.47 °C
same,thermal shift delta Tm,LOC_OS02G17970-cb001,0.68 °C
CC(C)Oc1ccc(-c2nn([C@@H](C)c3oc4ccc(F)cc4c(=O)c3-c3cccc(F)c3)c3ncnc(N)c23)cc1F,thermal shift delta Tm,LOC_OS01G01410-cb001,0.45 °C
same,thermal shift delta Tm,LOC_OS01G02750-cb003,1.4 °C
same,thermal shift delta Tm,LOC_OS01G10900-cb004,0.72 °C
same,thermal shift delta Tm,LOC_OS01G13800-cb001,0.18 °C
same,thermal shift delta Tm,LOC_OS01G14860-cb001,0.59 °C
same,thermal shift delta Tm,LOC_OS01G21960-cb002,0.77 °C
same,thermal shift delta Tm,LOC_OS01G39600-cb002,-0.2 °C
same,thermal shift delta Tm,LOC_OS01G48390-cb002,1.45 °C
same,thermal shift delta Tm,LOC_OS01G51400-cb002,0.32 °C
same,thermal shift delta Tm,LOC_OS01G52050-cb004,0.73 °C
same,thermal shift delta Tm,LOC_OS01G57100-cb003,1.03 °C
same,thermal shift delta Tm,LOC_OS01G60330-cb001,1.25 °C
same,thermal shift delta Tm,LOC_OS01G60700-cb002,0.79 °C
same,thermal shift delta Tm,LOC_OS01G63280-cb003,0.47 °C
same,thermal shift delta Tm,LOC_OS01G67340-cb003,0.6 °C
same,thermal shift delta Tm,LOC_OS01G70970-cb002,0.55 °C
same,thermal shift delta Tm,LOC_OS02G07810-cb001,-0.1 °C
same,thermal shift delta Tm,LOC_OS02G08530-cb003,0.12 °C
same,thermal shift delta Tm,LOC_OS02G14120-cb001,1.41 °C
same,thermal shift delta Tm,LOC_OS02G17970-cb001,1.06 °C
Fc1ccc2[nH]ccc2c1-c1nc(N2CCOCC2)c2sc(CN3CCN(CC4CC4)CC3)cc2n1,thermal shift delta Tm,LOC_OS01G01410-cb001,0.26 °C
same,thermal shift delta Tm,LOC_OS01G02750-cb003,0.77 °C
same,thermal shift delta Tm,LOC_OS01G10900-cb004,2.96 °C
same,thermal shift delta Tm,LOC_OS01G13800-cb001,-0.36 °C
same,thermal shift delta Tm,LOC_OS01G14860-cb001,0.37 °C
same,thermal shift delta Tm,LOC_OS01G21960-cb002,-0.01 °C
same,thermal shift delta Tm,LOC_OS01G39600-cb002,-0.27 °C
same,thermal shift delta Tm,LOC_OS01G48390-cb002,0.62 °C
same,thermal shift delta Tm,LOC_OS01G51400-cb002,-0.02 °C
same,thermal shift delta Tm,LOC_OS01G52050-cb004,0.03 °C
same,thermal shift delta Tm,LOC_OS01G57100-cb003,1.16 °C
same,thermal shift delta Tm,LOC_OS01G60330-cb001,0.82 °C
same,thermal shift delta Tm,LOC_OS01G60700-cb002,1.22 °C
same,thermal shift delta Tm,LOC_OS01G63280-cb003,0.86 °C
same,thermal shift delta Tm,LOC_OS01G67340-cb003,0.95 °C
same,thermal shift delta Tm,LOC_OS01G70970-cb002,0.31 °C
same,thermal shift delta Tm,LOC_OS02G07810-cb001,0.15 °C
same,thermal shift delta Tm,LOC_OS02G08530-cb003,0.45 °C
same,thermal shift delta Tm,LOC_OS02G14120-cb001,0.72 °C
same,thermal shift delta Tm,LOC_OS02G17970-cb001,0.68 °C
